HCMV antiviral: blocks human cytomegalovirus replication | HFF cells, HCMV-luciferase reporter, 72 h; hits give low values | AID 1259415 | activity change, negative = inhibition, % at 57.5 µM | 4.5% of 410,000 active; in the data active means activity change below about -60%; inconclusive means no clear call, values can overlap the other calls; inactive means above about -39%; further: on the % scale 0 is the no-effect control and ±100 the full control effect
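Compounds were evaluated in HFFs infected with an HCMV luciferase reporter virus (MOI 1 PFU/cell). Luciferase in lysates collected 72 h post infection served as the replication measure.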
Sm TGR inh: S. mansoni TGR enzyme inhibition; AID 485364; Q962Y6; purified TGR, DTNB reduction, TNB absorbance 405 nm; Potency, µM (top dose mostly 114 µM), inactives show at the highest dose activity change, negative = inhibition, hits mostly inhibitors; 3% of 360,000 active; further: potency means the concentration at half of the fitted maximal effect; on the % scale 0 is the no-effect control and ±100 the full control effect; nearly all actives have a fitted effect of over 60% in size
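First, TGR (20 nM dispensed) and NADPH were mixed with compound. Second, a 15 min room-temperature incubation followed. Third, further NADPH and then DTNB were added to start the reaction. Finally, TNB absorbance was monitored kinetically.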
SARS PLpro yeast: SARS-CoV PLP inhibition in yeast. S. cerevisiae expressing SARS-CoV PLpro, growth rescue. AID 485353. 0.19% of 330,000 active. Potency, µM (titrated, usually from 32.9 µM), without a hit: at the top dose activity, positive = growth rescue, hits mostly activators; calls by dose curve; further: potency means the concentration at half of the fitted maximal effect; 0% is about no effect; nearly all actives have a fitted effect of over 55% in size
Pf growth 48h: P. falciparum growth inhibition at 48 hours (one generation). AID 504832. Potency, µM (doses to about 28.7 µM), without a hit: top-dose activity change, negative = inhibition, usual class: inhibitors. 5.9% of 310,000 active. P. falciparum luciferase growth in erythrocytes, 48 h; further: potency means the concentration at half of the fitted maximal effect; on the % scale 0 is the no-effect control and ±100 the full control effect
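A one-generation exposure of luciferase-tagged malaria parasites in RPMI 1640/Albumax erythrocyte culture, 37 C and 5% CO2. Inhibition is inferred from decreased luminescence after adding detection reagent.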
Pf growth 96h: inhibits malaria parasite growth, 96 h. P. falciparum luciferase reporter growth, 96 h. Potency, µM (highest dose often 28.7 µM), without a hit: at the highest dose activity change, negative = inhibition, most hits filed as inhibitors. 6.9% of 320,000 active; further: potency means the concentration at half of the fitted maximal effect; on the % scale 0 is the no-effect control and ±100 the full control effect
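Compounds incubated with erythrocytes infected by luciferase-expressing P. falciparum (2% hematocrit, 0.05% parasitemia final) for 96 hours, 37 C in 5% CO2. Growth inhibition scored as decreased luciferase luminescence.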
HCV inh: blocks hepatitis C virus; Huh7.5.1 HCVcc-Cre infection, luciferase reporter, 44 h; Potency, µM (doses to about 41.8 µM), without a hit: at the highest dose activity change, negative = inhibition, most hits filed as inhibitors; 3.4% of 340,000 active; AID 651820; further: potency means the concentration at half of the fitted maximal effect; on the % scale 0 is the no-effect control and ±100 the full control effect
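Whole-lifecycle infectious HCVcc-Cre system; cells 1,000/well, compound then virus (~0.5 moi) added 4 h after plating, 44 h culture. Luciferase read 15 sec following 15 min substrate incubation, room temp.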
Numbers without * were called inactive; ? = inconclusive; / = no result shown; ! = a repeat was not active; [ ] = another dose, or the depositor's remark. The list is not random: actives were taken first. Their share in the collection is about 15%. Unless noted, the call rests on the fitted dose curve; in most records, active means well fitted curve in the direction sought with a large enough effect; inconclusive means small, poorly fitted or top-dose-only effect, or another doubt; inactive means no such curve, though single readings can be large; an effect the other way counts as inactive or inconclusive.

SMILES | HCMV antiviral | Sm TGR inh | SARS PLpro yeast | Pf growth 48h | Pf growth 96h | HCV inh
CC(=O)c1ccc(Nc2cc(C)nc3ccc(C)cc23)cc1 | -0.7 | -23.3% | 0.4% | 3.7µM* | 3.5% | ?
CC(=O)OC1CCC2(C)C(CCC3C2CC(=O)C2(C)C3CC(C3CCCC3=O)C2C(C)=O)C1 (stereo unspecified) | -37.9 | / | / | / | / | 4.9%
Cc1cc2oc(=O)cc(CN3CCN(S(=O)(=O)/C=C/c4ccccc4)CC3)c2cc1C | -37.8 | 7.4% | -22.7% | 10.4µM* | ? | ?
O=[N+]([O-])c1ccc(Sc2ncc3ccccn23)nc1 | -65.2* | 44.7µM* | -1.5% | ? | 9.28µM* | -3.0%
CC1Cc2ccccc2N1C(=O)COC(=O)c1ccc(Cl)c(S(=O)(=O)N2CCOCC2)c1 (stereo unspecified) | 12.7 | -5.7% | 3.4% | ? | ? | 21.0%
COc1cccc(C2C([N+](=O)[O-])=C(N)Oc3cc(C)oc(=O)c32)c1 (stereo unspecified) | 39.0 | ? | 0.1% | 0.6% | 0.7% | -0.6%
c1cnc2nc3c4ccccc4c4ccccc4c3nc2c1 | 88.2 | / | / | / | / | 2.82µM*
Cc1cccc(CN2CCC(Oc3ccc(C(=O)N4CCCC4)cc3)CC2)n1 | -30.9 | -2.9% | -4.1% | ? | 2.33µM* | 31.4%
CC1c2ccsc2CCN1S(=O)(=O)c1cccs1 (stereo unspecified) | -14.7 | 14.0% | -1.6% | 8.6% | 0.6% | -3.0%
C[C@H]1CN([C@@H](C)CO)C(=O)c2cc(Br)cnc2O[C@H]1CN(C)Cc1ccc(Oc2ccccc2)cc1 | -22.0 | / | / | / | / | /
O=S(=O)(NCC(c1cccs1)S(=O)(=O)c1ccccc1)c1ccccc1 (stereo unspecified) | 26.8 | 0.316µM* | / | / | / | /
C[C@@H]1CC=C[C@H]2[C@H]1C(=O)N(Cc1ccccc1)[C@H]2c1ccc2ccccc2c1 | -36.3 | -21.6% | -15.9% | 10.4µM* | 3.7µM* | 16.6%[8.37 µM]
CC(OC(=O)CNC(=O)c1ccccc1F)C(=O)Nc1nc(-c2ccccc2)cs1 (stereo unspecified) | 115.3 | 0.1% | -5.1% | 137.7% | 128.8% | 14.3%
CCC(=O)N1CCc2cc(CNC(=O)c3ccc(F)cc3)ccc21 | 8.5 | -7.1% | / | / | / | /
O=C(CCS(=O)(=O)c1ccccc1)Nc1ccc2c(c1)OCO2 | 87.7 | 20µM* | -2.0% | 77.9% | ? | 19.0%
COc1cc(C(=O)O/N=C2/C=CC(=O)C(C)=C2C)cc(OC)c1OC | -105.2* | -31.4% | -1.8% | 49.0% | ? | -18.8%
CC[C@@H](C)[C@@H](C(=O)N1CCN(C(=O)OC(C)(C)C)CC1)n1cc(CCCCNC(=O)OC(C)(C)C)nn1 | -26.9 | -9.0% | -0.9% | ? | ? | ?
Cc1c(C(=O)OC2CCCCC2)[nH]c2c1C(=O)CC(c1ccccc1)C2 (stereo unspecified) | -8.1 | 8.2% | / | / | / | /
CCc1ccc(NC(=O)[C@@H](NC(=O)[C@@H]2Cc3ccccc3CN2)C(C)CC)cc1 (stereo partly specified) | / | -12.9% | -5.2% | 7.38µM* | ? | -6.0%
CCOC(=O)CC1=CCc2c1ccc(OC)c2OC | 31.0 | / | / | / | / | -19.2%
CCc1cc(=O)oc2c(C)c(OC(C)C(=O)N3CCC[C@@H]3C(=O)O)ccc12 (stereo partly specified) | 3.7 | 7.9% | -5.1% | -9.4% | 0.1% | -2.7%
CC(C)(Cc1nc2ccccc2[nH]1)c1nc2ccccc2[nH]1 | -12.5 | / | / | / | / | /
CCN(CC)C(=O)C1CCCN(Cc2ccc3ccccc3c2)C1 (stereo unspecified) | -1.7 | -11.3% | 8.7% | 8.7% | 13.1µM* | -18.0%
O=[N+]([O-])c1ccc(O)c(/C=N/Nc2ccccn2)c1 | -101.5* | -6.5% | ? | 2.94µM* | ? | 2.51µM*
O=C(NCCN1CCCCC1)c1cccc2c1C(=O)c1ccc(N3CCCC3)cc1S2(=O)=O | -65.0* | / | -7.8% | / | / | 5.0%
SMILES | HCMV antiviral | Sm TGR inh | SARS PLpro yeast | Pf growth 48h | Pf growth 96h | HCV inh
N=c1c(C(=O)NCc2ccco2)cc2c(=O)n3ccccc3nc2n1CCc1ccccc1 | ? | -14.7% | -5.1% | 0.928µM* | / | -23.4%
O=C(O)Cn1nncc1-c1ccc(C(F)(F)F)cc1 | 8.5 | / | / | / | / | /
CCCN(CCC)CC(=O)Nc1cccc2c1OCO2 | -18.6 | -7.8% | 2.6% | 1.7% | 11.7µM* | ?
NC(N)=NC(=O)Cc1c(Cl)cccc1Cl | 34.4 | -7.5% | 4.8% | ? | 1.85µM*! | -10.6%
CCc1ccc2c(CN3CCC(C(=O)OC)CC3)cc(=O)oc2c1 | 52.2 | -21.9% | 0.4% | / | -4.0% | 22.6%
O=C(O)C1CCCN(S(=O)(=O)c2ccc(Br)s2)C1 (stereo unspecified) | -62.1* | -5.3% | 2.0% | 1.8% | 0.0% | -0.9%
COC(=O)/C=C/c1ccc(OC(=O)OC)c(OC(=O)OC)c1 | 20.4 | -13.4% | -30.7% | 5.3% | 24.4% | -13.0%
CC1=CC(C)CC(C)OC(=O)CC(c2ccc(O)cc2)NC(=O)C(Cc2c(Br)[nH]c3ccccc23)N(C)C(=O)C(C)NC(=O)C(C)C1 (stereo unspecified) | -97.7* | / | / | / | / | ?
CN(C)CCCN(C(=O)c1ccc(S(=O)(=O)N2CCc3ccccc3C2)cc1)c1nc2c(F)cccc2s1 | 13.9 | -18.1% | -3.5% | ? | -10.1% | ?
COc1ccccc1Nc1nc(-c2cccc(N3C(=O)c4ccccc4C3=O)c2)cs1 | -34.4 | -3.2% | ? | 6.5% | 14.7µM* | 0.8%
O=C(c1ccccc1)C(C(=O)N1CCCCC1)n1ccccc1=O (stereo unspecified) | 18.5 | -9.8% | 0.2% | 12.5% | 50.8% | 3.1%
COCCn1c(C)cc(C(=O)COc2cccnc2[N+](=O)[O-])c1C | -84.4* | ? | 3.0% | 41.5% | -13.0% | -2.0%
Cc1ccc(S(=O)(=O)N2CCOCC2)c2nsnc12 | -14.4 | 3.4% | 12.1% | / | 31.2% | 2.0%
COCCN(CC(=O)NC1CCCCC1)C(=O)/C=C/C(=O)c1ccc(OC)cc1O | -112.5* | -13.6% | 0.5% | 16.2% | ? | ?
O=C(O)CSc1ncnc2nc[nH]c12 | -1.8 | -15.0% | 5.0% | / | -18.8% | 16.1%
